Compounds with a hit are over-represented: about 8.9% of the library has one in this group of screens.
MCF10A rereplic: DNA re-replication induction in MCF 10a cells; MCF 10A DNA re-replication, Hoechst nuclear intensity, 48 h; Potency, µM (highest dose often 46.1 µM), for inactives: top-dose activity, positive = re-replication, hits mostly activators; actives 2.9% (n = 350,000); further: potency means the concentration at half of the fitted maximal effect; % of control where 0% means no effect; nearly all actives have a fitted effect of over 50% in size
KB-3-1 tox: KB-3-1 parental cell cytotoxicity. KB-3-1 viability, CellTiter-Glo ATP luminescence, 72 h. Potency, µM (top dose mostly 46.1 µM), usual class: cytotoxic. AID 1347075. actives 1.4% (n = 400,000); further: potency means the concentration at half of the fitted maximal effect; on the % scale 0 is the no-effect control and ±100 the full control effect; nearly all actives have a fitted effect of over 60% in size
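KB-3-1 parental drug-naive adenocarcinoma cells in DMEM/10% FBS, incubated 72 h at 37 C with pin-transferred compounds across a concentration series. Viability by CellTiter-Glo luminescence; concentration-response curves fitted after normalization.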
KB-V1 MDR tox: kills drug-selected multidrug resistant KB-V1 cells | KB-V1 MDR cells viability, CellTiter-Glo, 72 h | Potency, µM (titrated, usually from 46.1 µM), hits mostly cytotoxic | actives 3.4% (n = 400,000); further: potency means the concentration at half of the fitted maximal effect; on the % scale 0 is the no-effect control and ±100 the full control effect; nearly all actives have a fitted effect of over 60% in size
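Readout: CellTiter-Glo luminescence, 10 min after addition. Cells: KB-V1 MDR subline, 72 h at 37 degrees C with compound. Analysis: corrected, normalized data fitted to concentration-effect curves.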
D3 ag: agonists of human D3 dopamine receptor; P35462; D3R DiscoveRx beta-arrestin cells, luminescence, 90 min; max activation, %; actives 0.58% (n = 410,000); AID 652048; in the data active means max activation above about 30%; further: 0% is about no effect
Target sequence (P35462 whole entry, looked up): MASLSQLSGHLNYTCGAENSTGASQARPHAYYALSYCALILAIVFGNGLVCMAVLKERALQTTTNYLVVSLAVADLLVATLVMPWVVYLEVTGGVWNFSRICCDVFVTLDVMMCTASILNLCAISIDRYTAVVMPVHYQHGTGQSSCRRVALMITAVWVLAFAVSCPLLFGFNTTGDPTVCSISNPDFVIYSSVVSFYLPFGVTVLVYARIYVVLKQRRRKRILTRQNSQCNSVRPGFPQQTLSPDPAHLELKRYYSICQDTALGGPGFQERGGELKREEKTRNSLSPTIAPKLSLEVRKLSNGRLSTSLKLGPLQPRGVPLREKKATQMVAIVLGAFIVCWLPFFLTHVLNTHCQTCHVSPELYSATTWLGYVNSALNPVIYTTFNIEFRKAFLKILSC
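Agonist-mode cell screen: cells plated at 1500/well and incubated overnight at 37 °C, then exposed to library compounds for 90 min at 37 °C. Detection reagent was added for 30–60 min at room temperature, and luminescence was read.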
DRD3 antagonist: antagonists of human D3 dopamine receptor | D3R cells, DiscoveRx beta-arrestin luminescence, antagonist mode; active compounds read low | max response, negative = inhibition, % | actives 2.5% (n = 360,000) | AID 652054; in the data active means max response below about -50%; inconclusive means no clear call, values can overlap the other calls; further: on the % scale 0 is the no-effect control and ±100 the full control effect
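Cells expressing the human receptor were seeded at 1500 cells/well, incubated overnight at 37 degrees C in 5% CO2, then exposed to library compounds with dopamine controls for 90 minutes at 37 degrees C before luminescent detection.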
SW480 rereplic: DNA re-replication induction in SW480 cells. SW480 DNA re-replication, Hoechst DNA content imaging, 48 h. Potency, µM (titrated, usually from 46.1 µM), without a hit: at the top dose re-replication activation, usual class: activators. actives 1.8% (n = 340,000); further: potency means the concentration at half of the fitted maximal effect; % of control where 0% means no effect; nearly all actives have a fitted effect of over 55% in size
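Cells (250 per well) received 23 nL compound or DMSO by pin tool and were kept 48 hr at 37 C, 5% CO2. Nuclei were then stained with Hoechst for 40 min and scanned for DNA content.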
The depositor's hits bear a star; i = inactive; ? = inconclusive; . = no result shown; [ ] = remark or other dose. Unless noted, the call rests on the fitted dose curve; in most records, active means well fitted curve in the direction sought with a large enough effect; inconclusive means small, poorly fitted or top-dose-only effect, or another doubt; inactive means no such curve, though single readings can be large; an effect the other way counts as inactive or inconclusive.

SMILES | MCF10A rereplic | KB-3-1 tox | KB-V1 MDR tox | D3 ag | DRD3 antagonist | SW480 rereplic
O=C(Nc1ccc(N2CCOCC2)c(Cl)c1)c1cc2ccccc2o1 | 13µM* | ? | ? | -7 | -27 | 3%[9.22 µM]
COC(=O)c1cc2oc3ccccc3c2n1Cc1nc(-c2ccc(Cl)cc2)oc1C | . | i | i | -23 | . | .
COc1ccc(/C=C/c2c(-c3ccc(OC)cc3)sc3ccc(N4CCOCC4)cc23)cc1 | 8.2µM* | i | i | -6 | 13 | 1%
Cc1ccc(S(=O)(=O)NC(CC(=O)O)c2ccco2)cc1 (configuration not stated) | -8% | i | i | -9 | -15 | -11%
CCOc1ccccc1-n1c(CN2CCN(C(=O)c3ccco3)CC2)nc2ccccc2c1=O | 3.7µM* | i | ? | 13 | 13 | 24%
CCOC(=O)CCC(NC(=O)c1cncc(O)c1)C(=O)OCC (configuration not stated) | 1% | i | i | -1 | -65* | -4%
Cc1cccc(NC(=O)COc2cccc3c2CCN(Cc2ccccc2)C3=O)c1C | -4% | i | 9.2µM* | 3 | 7 | 0%
Cc1ccc(CCC2C3=C(CCCC3=O)OC3=C2C(=O)CCC3)cc1 | 3% | i | i | 30* | ? | -3%
COc1cc(OCc2ccccc2)c(OC)c(OCc2ccccc2)c1 | 16µM* | i | i | 40* | 28 | ?
Cc1ccc(-c2csc(NC(=O)c3ccc([N+](=O)[O-])o3)n2)cc1 | 4.1µM* | ? | i | -5 | ? | 6.5µM*
CSc1nc2c(c(-c3ccc(O)cc3)c1C#N)CCC2 | 26µM* | ? | i | 1 | -30 | 9%
Cc1ccc2nc3c(c(N)c2c1)CCN3C | 23µM* | i | i | -15 | ? | 28%
O=C(Nc1nccs1)c1ccc(COc2ccccc2Br)o1 | -5% | ? | 15µM* | -3 | 15 | 1%
CNCc1ccccc1Sc1cccc2ccccc12 | ? | ? | 15µM* | -6 | 6 | ?
O=C(Cc1ccc(Cl)cc1)OCC(=O)N1CCCCCC1 | 0% | i | i | -5 | 4 | -4%
CCc1ccc(-c2nn(CC(=O)NC3CCCCC3)c3c2cnc2ccc(OC)cc23)cc1 | . | i | i | 6 | . | .
CCOC(=O)c1cnc2ccc(OC)cc2c1Nc1ccc(OCc2ccccc2Cl)cc1 | . | ? | ? | 4 | . | .
CS/C(=N\S(=O)(=O)c1cccs1)Nc1ccc(Cl)cc1 | 4% | i | i | -2 | -4 | 1%
CCCN1CCc2nc(N3CCN(CC)CC3)ncc2C1 | . | i | i | 5 | . | .
CO/N=C(/C(=O)N[C@@H]1C(=O)N2C(C(=O)O)=CCS[C@H]12)c1csc(N)n1 | 1% | . | . | . | . | 0%
CN1CCN(c2oc(-c3cccs3)nc2S(=O)(=O)c2ccccc2)CC1 | -7% | i | 13µM* | -21 | ? | 0%
Cc1cc(C)cc(OCC(=O)Nc2ccccc2N2CCCCC2)c1 | 8.2µM* | i | i | 2 | 32 | ?
O=C(CN(c1ccccc1F)S(=O)(=O)c1ccccc1)NC1CCCCCC1 | -1% | i | 4.6µM* | -22 | -19 | 1%
CC(C)(C)NC[C@H](O)c1cc(O)cc(O)c1 | 8% | . | . | . | . | -13%
COc1cccc(N2CCN(C(=O)CCCn3c(=O)[nH]c4ccc(Br)cc4c3=O)CC2)c1 | . | i | i | 1 | . | .
SMILES | MCF10A rereplic | KB-3-1 tox | KB-V1 MDR tox | D3 ag | DRD3 antagonist | SW480 rereplic
O=C(COc1ccc2ccccc2c1)Nc1ccc2c3c(cccc13)CC2 | 21µM* | i | i | 2 | 6 | -9%
CCc1ccccc1N(C)C(=O)Nc1cn(CC(C)C)c(=O)c2ccccc12 | . | i | i | -1 | . | .
O=C(NCc1ccccc1)N1CCn2c(nc3ccccc32)C1 | -1% | i | 18µM* | -4 | -9 | 1%
O=C1c2ccsc2SCCN1Cc1c(F)cccc1Cl | 0% | i | i | 2 | 2 | -13%
O=C1CN(C(=O)COc2ccc(Cl)cc2Cl)C(c2ccccc2)c2cc(F)ccc2N1 (configuration not stated) | . | ? | ? | -4 | . | .
CCOc1cccc(NC(=O)c2sc3nc(-c4ccc(F)cc4)ccc3c2N)c1 | . | i | i | -2 | . | .
Cc1ccc(Cl)cc1NC(=O)Cn1c(=O)cc(C)c2c(C)nn(C)c21 | . | i | i | 7 | . | .
O=C(c1ccc(Cl)cc1)C(CN1CCCCC1)c1ccccc1 (configuration not stated) | ? | 23µM* | 21µM* | -26 | -73* | ?
Cc1ccc(N=Cc2cccc(O)c2O)c(C)c1 | . | i | i | . | . | .
CCOC(=O)c1[nH]c(C)c(CCC(=O)Nc2ccc(N(CC)CC)cc2C)c1C | . | i | i | -6 | . | .
CC(=O)c1cccc(NC(=S)NC(=O)c2cncc(Br)c2)c1 | -1% | ? | ? | -3 | ? | 5%
CC(C)NC(=O)c1nn(C)c2c1CS(=O)(=O)c1ccccc1-2 | . | i | i | 3 | . | .
CCN(c1ccccc1)S(=O)(=O)c1ccc(N2CCN(c3ccc(O)cc3)CC2)nc1 | 18µM* | ? | i | 3 | -23 | ?
Cc1ccc(C2=NOC(C)(c3sc(-c4ccc(Cl)cc4)nc3C)C2)cc1 (configuration not stated) | 1% | i | i | 6 | -5 | -36%[9.22 µM]
CC1Cc2cc(/C=C3/SC(N4CCC(C(N)=O)CC4)=NC3=O)ccc2O1 (configuration not stated) | -13% | ? | i | -5 | -5 | 13µM*
COc1cccc(Cn2cnc(-c3ccccc3OC)c2-c2cc(C)cc(C)c2)c1 | . | ? | ? | 7 | 0 | .
Cc1ccc(O)c(C(=O)CC(=O)c2ccc(Cl)cc2)c1 | ? | ? | i | -9 | ? | ?
CCOc1ccc(Oc2nc(NCC(C)C)nc(N3CCOCC3)n2)nn1 | . | i | i | 2 | . | .
COc1ccc(N2CCN(C(CNC(=O)C(=O)NCc3ccc(C)cc3)c3cccnc3)CC2)cc1 (configuration not stated) | . | i | i | 2 | . | .
COc1ccc2c(c1)c1c(c(=O)n(-c3ccccc3C)c(=O)n1CC(=O)NCc1ccc(C)cc1)n2C | . | i | i | -15 | . | .
Cc1ccc(C(=O)NC(=S)Nc2cccc3nsnc23)cc1 | 0% | i | i | -4 | -8 | 2%
